Screens: PubChem BioAssay, National Center for Advancing Translational Sciences (NCATS)
FLuc modulator – firefly luciferase modulation, counter-screen for miR-21 project | P08659 | purified FLuc, Km substrates, luminescence inhibition | Potency, µM (series often up to 57.5 µM), hits mostly inhibitors | actives 6.9% (n = 360,000) | AID 588342; also: nearly all actives have a fitted effect of over 55% in size
Target sequence (P08659 whole entry, looked up): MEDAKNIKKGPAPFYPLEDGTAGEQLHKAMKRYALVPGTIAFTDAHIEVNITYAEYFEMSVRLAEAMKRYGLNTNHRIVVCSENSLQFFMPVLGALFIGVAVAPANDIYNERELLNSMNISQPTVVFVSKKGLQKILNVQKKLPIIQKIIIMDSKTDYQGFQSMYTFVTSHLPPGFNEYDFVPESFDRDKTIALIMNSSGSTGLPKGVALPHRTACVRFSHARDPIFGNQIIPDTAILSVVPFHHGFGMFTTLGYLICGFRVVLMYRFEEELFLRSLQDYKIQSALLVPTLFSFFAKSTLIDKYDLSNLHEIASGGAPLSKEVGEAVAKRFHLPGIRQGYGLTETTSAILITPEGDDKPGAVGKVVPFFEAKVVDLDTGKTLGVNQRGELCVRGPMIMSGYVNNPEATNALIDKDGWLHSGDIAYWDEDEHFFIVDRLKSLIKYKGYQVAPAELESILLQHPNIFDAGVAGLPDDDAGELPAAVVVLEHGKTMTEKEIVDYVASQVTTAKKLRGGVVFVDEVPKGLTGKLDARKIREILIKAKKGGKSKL
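Purified P. pyralis luciferase (10nM final) with 10uM D-luciferin and 10uM ATP (Km levels) in 50mM Tris acetate pH 7.5, 10mM Mg acetate, 0.01% Tween-20, 0.05% BSA; qHTS 6-point titration, ~60 µM downward; luminescence read.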
NPC1 prom act – activators of NPC1 promoter; Huh7 NPC1 promoter luciferase reporter, 24 h; Potency, µM (doses to about 9.22 µM), hits mostly activators; actives 2.4% (n = 320,000); also: nearly all actives have a fitted effect of over 60% in size
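Huh7 cells stably carrying NPC1 promoter–luciferase, plated in Opti-MEM with 10% FBS for 2 h, were exposed to compound in DMSO for 24 h at 37 °C; luciferase reagent was added for 10 min and luminescence read.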
ELG1 genotoxic – genotoxicity induction in ELG1-luciferase HEK293T cells | HEK293T ELG1-luciferase reporter, luminescence, 16 h | Potency, µM (doses to about 46 µM), actives largely listed as activators | actives 1.3% (n = 330,000) | AID 504466; also: nearly all actives have a fitted effect of over 60% in size
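Step 1: seed 2,000 HEK293T ELG1-luciferase cells per well. Step 2: add compound or DMSO, incubate 16 hr at 37 °C. Step 3: ONE-Glo, 30 min at room temperature, read luminescence.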
SMN2 splice up – enhancers of SMN2 splice variant expression; Potency, µM (doses to about 46.1 µM), hits mostly activators; HEK293 SMN2-luciferase splicing reporter, luminescence, 30-36 h; actives 2.8% (n = 210,000); also: nearly all actives have a fitted effect of over 55% in size
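HEK293 cells carry an SMN2 minigene-luciferase reporter in which exon 7 inclusion puts luciferase in frame. Cells were seeded at 2000 cells/well, attached for 10-12 hours, then exposed to compounds for 30-36 hours at 37C before ONE-Glo luminescence.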
p53 reactivator – re-activators of mutant p53. H1299 p53-A138V BP100-luciferase reporter, luminescence, 24 h. Potency, µM (highest dose often 92.2 µM), hits mostly activators. actives 0.063% (n = 320,000). AID 504706; also: nearly all actives have a fitted effect of over 45% in size
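p53-null H1299 cells stably carrying temperature-sensitive p53-A138V and a BP100-luciferase reporter were pinned with compounds (4-point, 1:5 series) and held 24 hrs at 37 deg C. Luminescence was read 10 min after detection reagent.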
Rab9 prom act – Rab9 promoter activation. actives 2.8% (n = 320,000). Potency, µM (titrated, usually from 9.22 µM), most hits filed as activators. Huh7 Rab9 promoter-luciferase reporter, luminescence, 24 h. AID 485297; also: nearly all actives have a fitted effect of over 60% in size
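Cell-based reporter: Huh7 stable for Rab9 promoter-driven luciferase, plated in reduced-serum medium with 10% FBS at 1500 cells/well, compound-treated 24 h at 37 °C, luminescence read after 10 min reagent.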
Of the large screens only hits and unclear results are named; the others gave an inactive call. An excerpt weighted towards active compounds, which were near 7.4% of everything screened. Calls follow the shape of the dose curve; as a rule, active = well fitted curve in the direction sought with a large enough effect; inconclusive = small, poorly fitted or top-dose-only effect, or another doubt; inactive = no such curve, though single readings can be large; an effect the other way counts as inactive or inconclusive.

CCN(CC)CCNC(=O)Cn1ncc2c3ccccc3n(Cc3ccc(Cl)cc3)c2c1=O	none (no result: NPC1 prom act, ELG1 genotoxic, p53 reactivator, Rab9 prom act)
Cc1ccc(/C=N/c2sc3c(c2C#N)CCC3)o1	FLuc modulator 1.3µM, ELG1 genotoxic inconclusive
O=C(Nc1ccc(OC(F)(F)F)cc1)c1noc2c1CCCC2	FLuc modulator inconclusive, SMN2 splice up 8.91µM (no result: NPC1 prom act, ELG1 genotoxic, p53 reactivator, Rab9 prom act)
O=C(NCc1ccccc1Cl)c1ccc(Cn2c(SCc3ccccc3)nc3cccnc32)cc1	FLuc modulator 5.4µM (no result: NPC1 prom act, ELG1 genotoxic, SMN2 splice up, p53 reactivator, Rab9 prom act)
OCC1O[C@H]([S-])[C@H](O)[C@@H](O)[C@@H]1O.[Au+] (stereo not given in full)	none (no result: FLuc modulator, ELG1 genotoxic, SMN2 splice up, p53 reactivator)
O=C(Nc1cnn(Cc2ccc(F)cc2)c1)c1noc2c1CCCC2	FLuc modulator 15.1µM, NPC1 prom act inconclusive, ELG1 genotoxic inconclusive, p53 reactivator inconclusive, Rab9 prom act 3.98µM
O=C(Nc1cc(C(F)(F)F)ccc1Cl)c1noc2c1CCCCC2	FLuc modulator inconclusive (no result: NPC1 prom act, ELG1 genotoxic, p53 reactivator, Rab9 prom act)
CCCCCc1ccc(-c2cn(CCCOCc3ccccc3)nn2)cc1	none (no result: SMN2 splice up, p53 reactivator)
Cn1c(SCC(=O)c2ccccc2)nnc1-c1cccs1	FLuc modulator 12µM, NPC1 prom act 3.2µM, ELG1 genotoxic inconclusive, Rab9 prom act 2.8µM (no result: SMN2 splice up)
O=C(COc1ccccc1Cl)Nc1ccc(Cl)cn1	FLuc modulator 0.953µM, NPC1 prom act 2.24µM, ELG1 genotoxic 3.16µM, SMN2 splice up 11.2µM, Rab9 prom act 1.41µM (no result: p53 reactivator)
O=C(/C=C/c1ccc2c(c1)OCO2)NC1CCCC1	FLuc modulator 15.1µM (no result: SMN2 splice up, p53 reactivator)
Cc1ccsc1C1NC(=O)c2c(sc3c2CCCC3)N1 (stereo not given)	FLuc modulator 17µM, NPC1 prom act inconclusive, ELG1 genotoxic inconclusive, SMN2 splice up 16µM, p53 reactivator inconclusive, Rab9 prom act inconclusive
CO[C@@H]1C[C@H](O[C@H]2[C@@H](C)[C@H](O[C@@H]3O[C@@H](C)C[C@@H](N(C)C)[C@@H]3OC(C)=O)[C@H](C)C[C@]3(CO3)C(=O)[C@H](C)[C@H](OC(C)=O)[C@H](C)[C@H](C)OC(=O)[C@@H]2C)O[C@H](C)[C@@H]1OC(C)=O	none (no result: FLuc modulator, NPC1 prom act, ELG1 genotoxic, p53 reactivator, Rab9 prom act)
Fc1ccccc1C1CC(c2ccco2)=Nc2ccccc2S1 (stereo not given)	FLuc modulator 21µM, ELG1 genotoxic inconclusive, p53 reactivator inconclusive (no result: SMN2 splice up)
COc1ccc(C(=O)Nc2nc(C)c(C)s2)cc1OC	FLuc modulator 13µM, NPC1 prom act inconclusive, ELG1 genotoxic inconclusive, SMN2 splice up inconclusive, p53 reactivator inconclusive, Rab9 prom act inconclusive
O=C(CN1C(=O)S/C(=C\C=C\c2ccccc2)C1=O)Nc1cccc(O)c1	FLuc modulator 12µM, ELG1 genotoxic inconclusive, p53 reactivator inconclusive, Rab9 prom act inconclusive
CCOc1ccc(NC(=NCc2ccc3c(c2)OCO3)SC2CC(=O)N(c3ccc(OCC)cc3)C2=O)cc1 (stereo not given)	NPC1 prom act inconclusive, ELG1 genotoxic inconclusive, SMN2 splice up 22µM, p53 reactivator inconclusive, Rab9 prom act inconclusive
COc1cccc(-n2cc(-c3ccc(F)cc3)[nH]c2=S)c1	FLuc modulator inconclusive, NPC1 prom act 1.6µM, ELG1 genotoxic inconclusive, Rab9 prom act 0.32µM (no result: SMN2 splice up)
CCCCn1nc(NC(=O)c2cccs2)c2cc3cc(OC)ccc3nc21	FLuc modulator 19µM
CCn1cnc2cc(NCc3ccc(Br)cc3)ccc21	FLuc modulator 13µM, NPC1 prom act 3.5µM, ELG1 genotoxic inconclusive, p53 reactivator inconclusive, Rab9 prom act 0.71µM (no result: SMN2 splice up)
COc1cc(S(=O)(=O)N2CCOCC2)cc(C(=O)OCC(=O)NC2CCCCC2)c1OC	none (no result: SMN2 splice up)
Cc1nc(-c2coc3cc(O)c(C)cc3c2=O)cs1	FLuc modulator 0.953µM, NPC1 prom act inconclusive, ELG1 genotoxic inconclusive, SMN2 splice up 25.1µM, Rab9 prom act inconclusive
CCCn1cnc2cc(NCc3ccc(Br)cc3)ccc21	FLuc modulator 11µM, NPC1 prom act inconclusive, ELG1 genotoxic inconclusive, Rab9 prom act 3.5µM (no result: SMN2 splice up)
COc1ccc(Cc2nnc(NC(=O)c3ccc(OC)c(OC)c3)s2)cc1	none (no result: SMN2 splice up)
CCOc1cccc(C(=O)NC(=S)Nc2ccc3c(c2)OCCO3)c1	FLuc modulator 8.5µM, ELG1 genotoxic inconclusive, Rab9 prom act inconclusive
Cc1cccc(-c2nnc(SCC(=O)NC3CCCCC3)o2)c1	none (no result: NPC1 prom act, ELG1 genotoxic, p53 reactivator, Rab9 prom act)
O=C(NCCc1ccccc1)c1ccc(Cn2c(SCc3cccc(F)c3)nc3cccnc32)cc1	none (no result: ELG1 genotoxic, SMN2 splice up, p53 reactivator)
COC(=O)C(Cc1ccccc1)NC(=O)C(N)CC(=O)O (stereo not given)	none (no result: FLuc modulator, NPC1 prom act, ELG1 genotoxic, p53 reactivator, Rab9 prom act)
Cc1cc(C(=O)Nc2ccon2)c(C)o1	none
N#CCCn1c(=O)c(-c2ccccc2)nc2cnc(Oc3cccc(Cl)c3)nc21	none (no result: FLuc modulator, NPC1 prom act, ELG1 genotoxic, p53 reactivator, Rab9 prom act)
CCOC(=O)c1ccc2nc(NC(NC(C)=O)(C(=O)OC)C(F)(F)F)sc2c1 (stereo not given)	none
Cc1nnc(CN(C)C(=O)c2cc(COc3ccc(C)c(C)c3)on2)o1	FLuc modulator inconclusive (no result: SMN2 splice up)
O=C(OCC(=O)N1CCCC1)c1ccccc1O	FLuc modulator 15µM, NPC1 prom act 2.8µM, ELG1 genotoxic inconclusive, p53 reactivator inconclusive, Rab9 prom act inconclusive (no result: SMN2 splice up)
Cc1ccc(S(=O)(=O)N(C)CC(=O)Nc2cc(C)ccn2)cc1	FLuc modulator inconclusive, ELG1 genotoxic 10µM, p53 reactivator inconclusive (no result: SMN2 splice up)
Cc1ccccc1Nc1nc(N)nc(CSc2ccc(F)cc2)n1	FLuc modulator 11µM, NPC1 prom act 2.5µM, ELG1 genotoxic 8.2µM, Rab9 prom act 3.2µM (no result: SMN2 splice up)
CC(C)(C)c1cc(NC(=O)c2ccco2)no1	FLuc modulator 5.36µM, NPC1 prom act 1.78µM, ELG1 genotoxic 1.3µM, Rab9 prom act 0.631µM (no result: SMN2 splice up)
CC(C)C(NC(=O)c1c(F)cccc1F)C(=O)NCc1ccc(S(=O)(=O)N2CCOCC2)cc1 (stereo not given)	none (no result: SMN2 splice up)
CC(=O)Nc1ccc(Nc2cc(C)nc3c(-c4ccc(Cl)cc4)cnn23)cc1	NPC1 prom act 2.2µM, SMN2 splice up inconclusive, p53 reactivator inconclusive, Rab9 prom act 2.5µM
